Experiments:
Test in all cases: growth AUC relative to DMSO control (median of replicates) (fraction); higher = more growth (less inhibition), active = hit call of the paper
Settings in all cases: 20 µM; 24 h;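 active = AUC reduced over 20% with Padj below 0.05 in at least 2 of 3 replicates; inactive = otherwise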
Akkermansia muciniphila = tested on: Akkermansia muciniphila
Procedure, shortened: (§1)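 For each compound at 20 µM (1% DMSO), gut bacterial monocultures seeded at OD600 0.05 grew anaerobically in mGAM at 37 °C in round-bottom 96-well plates. Hourly OD600 readings over 24 h gave growth curves whose minimum OD was set to 0. Area under these curves was normalised to the plate median of solvent-only wells, or to row and column medians on the industrial chemical plate. Values are medians of three biological replicates grown on separate days.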

Bacteroides caccae = tested on: Bacteroides caccae
Procedure, shortened: as §1

Bacteroides clarus = tested on: Bacteroides clarus
Procedure, shortened: as §1

Bacteroides dorei = tested on: Bacteroides dorei
Procedure, shortened: as §1

Bacteroides stercoris = tested on: Bacteroides stercoris
Procedure, shortened: as §1

[1] = tested on: Bacteroides thetaiotaomicron
Procedure, shortened: as §1

Bacteroides uniformis = tested on: Bacteroides uniformis
Procedure, shortened: as §1

[2] = tested on: Bifidobacterium longum subsp. longum
Procedure, shortened: as §1

Clostridium difficile = tested on: Clostridium difficile
Procedure, shortened: as §1

Collinsella aerofaciens = tested on: Collinsella aerofaciens
Procedure, shortened: as §1

Coprococcus comes = tested on: Coprococcus comes
Procedure, shortened: as §1

Escherichia coli ED1a = tested on: Escherichia coli ED1a
Procedure, shortened: as §1

Escherichia coli IAI1 = tested on: Escherichia coli IAI1
Procedure, shortened: as §1

Eubacterium rectale = tested on: Eubacterium rectale
Procedure, shortened: as §1

[3] = tested on: Fusobacterium nucleatum subsp. animalis
Procedure, shortened: as §1

Lactobacillus gasseri = tested on: Lactobacillus gasseri
Procedure, shortened: as §1

Lactobacillus paracasei = tested on: Lactobacillus paracasei
Procedure, shortened: as §1

Odoribacter splanchnicus = tested on: Odoribacter splanchnicus
Procedure, shortened: as §1

[4] = tested on: Parabacteroides distasonis
Procedure, shortened: as §1

Parabacteroides merdae = tested on: Parabacteroides merdae
Procedure, shortened: as §1

Measured: growth AUC

COCCOC(=O)C(C#N)(C(=O)c1ccccc1C(F)(F)F)c1ccc(C(C)(C)C)cc1 (stereo not given)
inactive: Akkermansia muciniphila 1.07 | Bacteroides caccae 0.937 | Bacteroides clarus 0.965 | Bacteroides dorei 0.927 | Bacteroides stercoris 0.941 | [1] 1.01 | Bacteroides uniformis 0.942 | [2] 1.01 | Clostridium difficile 0.943 | Collinsella aerofaciens 0.885 | Coprococcus comes 0.971 | Escherichia coli ED1a 0.953 | Escherichia coli IAI1 0.966 | Eubacterium rectale 1.05 | [3] 1.03 | Lactobacillus gasseri 0.839 | Lactobacillus paracasei 0.908 | Odoribacter splanchnicus 1 | [4] 0.723 | Parabacteroides merdae 0.946

CCOc1ccc(C(C)(C)COCc2cccc(Oc3ccccc3)c2)cc1
inactive: Akkermansia muciniphila 1.08 | Bacteroides caccae 0.967 | Bacteroides clarus 1.03 | Bacteroides dorei 0.967 | Bacteroides stercoris 0.792 | [1] 0.958 | Bacteroides uniformis 1.05 | [2] 1.48 | Clostridium difficile 1.04 | Collinsella aerofaciens 0.967 | Coprococcus comes 1 | Escherichia coli ED1a 0.991 | Escherichia coli IAI1 0.982 | Eubacterium rectale 1.06 | [3] 0.972 | Lactobacillus gasseri 0.918 | Lactobacillus paracasei 1.04 | Odoribacter splanchnicus 1.07 | [4] 0.987 | Parabacteroides merdae 0.992

CN(C)C(=S)SSC(=S)N(C)C
inactive: Akkermansia muciniphila 0.83 | Bacteroides caccae 0.968 | Bacteroides clarus 0.967 | Bacteroides dorei 0.961 | Bacteroides stercoris 0.87 | Bacteroides uniformis 0.909 | [2] 0.974 | Clostridium difficile 0.945 | Collinsella aerofaciens 0.957 | Coprococcus comes 0.833 | Escherichia coli ED1a 0.973 | Escherichia coli IAI1 0.973 | Eubacterium rectale 0.83 | [3] 1.09 | Lactobacillus gasseri 0.875 | Lactobacillus paracasei 1.02 | [4] 0.928 | Parabacteroides merdae 0.852
active: [1] 0.75 | Odoribacter splanchnicus 0.0343

O=[N+]([O-])c1c(Cl)c(Cl)c(Cl)c(Cl)c1Cl
inactive: Akkermansia muciniphila 0.814 | Bacteroides caccae 0.777 | Bacteroides clarus 0.816 | Bacteroides dorei 0.972 | Bacteroides stercoris 0.986 | [1] 0.915 | Bacteroides uniformis 0.917 | [2] 0.808 | Clostridium difficile 1.01 | Collinsella aerofaciens 1.04 | Coprococcus comes 0.821 | Escherichia coli ED1a 1 | Escherichia coli IAI1 1.01 | Eubacterium rectale 0.909 | [3] 0.942 | Lactobacillus gasseri 1.16 | Lactobacillus paracasei 0.945 | Odoribacter splanchnicus 0.946 | [4] 0.969 | Parabacteroides merdae 0.942

COC(=O)NC(=S)Nc1ccccc1NC(=S)NC(=O)OC
inactive: Akkermansia muciniphila 1.04 | Bacteroides caccae 0.99 | Bacteroides clarus 0.985 | Bacteroides dorei 1.01 | Bacteroides stercoris 1.12 | [1] 0.981 | Bacteroides uniformis 0.988 | [2] 0.958 | Clostridium difficile 0.951 | Collinsella aerofaciens 1.01 | Coprococcus comes 0.93 | Escherichia coli ED1a 0.995 | Escherichia coli IAI1 0.996 | Eubacterium rectale 1.14 | [3] 1.12 | Lactobacillus gasseri 0.835 | Lactobacillus paracasei 1.01 | Odoribacter splanchnicus 1.05 | [4] 0.944 | Parabacteroides merdae 1.03

CCOC(=O)COc1cc(-c2nn(C)c(OC(F)F)c2Cl)c(F)cc1Cl
inactive: Akkermansia muciniphila 0.977 | Bacteroides caccae 0.974 | Bacteroides clarus 0.986 | Bacteroides dorei 0.99 | Bacteroides stercoris 0.965 | [1] 1.01 | Bacteroides uniformis 1.04 | [2] 1.03 | Clostridium difficile 1.02 | Collinsella aerofaciens 1.04 | Coprococcus comes 0.979 | Escherichia coli ED1a 0.995 | Escherichia coli IAI1 0.971 | Eubacterium rectale 1.13 | [3] 1.12 | Lactobacillus gasseri 0.996 | Lactobacillus paracasei 1.01 | Odoribacter splanchnicus 1 | [4] 1.02 | Parabacteroides merdae 1

CC(C)Oc1cc(-n2nc(C(C)(C)C)oc2=O)c(Cl)cc1Cl
inactive: Akkermansia muciniphila 1.21 | Bacteroides caccae 0.984 | Bacteroides clarus 0.942 | Bacteroides dorei 0.982 | Bacteroides stercoris 0.884 | [1] 0.987 | Bacteroides uniformis 0.898 | [2] 0.962 | Clostridium difficile 0.932 | Collinsella aerofaciens 0.921 | Coprococcus comes 1.01 | Escherichia coli ED1a 0.96 | Escherichia coli IAI1 0.993 | Eubacterium rectale 1.04 | [3] 1 | Lactobacillus gasseri 0.803 | Lactobacillus paracasei 1.01 | Odoribacter splanchnicus 0.967 | Parabacteroides merdae 0.96
active: [4] 0.705

CCOP(=S)(OCC)Oc1nc(Cl)n(C(C)C)n1
inactive: Akkermansia muciniphila 1.04 | Bacteroides caccae 0.932 | Bacteroides clarus 1.02 | Bacteroides dorei 1.01 | Bacteroides stercoris 1.14 | [1] 1.01 | Bacteroides uniformis 0.972 | [2] 0.964 | Clostridium difficile 0.982 | Collinsella aerofaciens 1.02 | Coprococcus comes 0.986 | Escherichia coli ED1a 1 | Escherichia coli IAI1 0.999 | Eubacterium rectale 0.886 | [3] 1.16 | Lactobacillus gasseri 0.952 | Lactobacillus paracasei 0.954 | Odoribacter splanchnicus 0.991 | [4] 0.917 | Parabacteroides merdae 0.974

CCC(C)(C)c1ccc(O)cc1
inactive: Akkermansia muciniphila 0.91 | Bacteroides caccae 1.01 | Bacteroides clarus 0.981 | Bacteroides dorei 1.03 | Bacteroides stercoris 0.859 | [1] 1 | Bacteroides uniformis 1 | [2] 1.08 | Clostridium difficile 1.06 | Collinsella aerofaciens 1.01 | Coprococcus comes 1.03 | Escherichia coli ED1a 0.978 | Escherichia coli IAI1 0.985 | Eubacterium rectale 0.953 | [3] 1 | Lactobacillus gasseri 0.957 | Lactobacillus paracasei 0.999 | Odoribacter splanchnicus 1.08 | [4] 1.03 | Parabacteroides merdae 1.01

Cc1c(COC(=O)[C@@H]2[C@H](/C=C(\Cl)C(F)(F)F)C2(C)C)cccc1-c1ccccc1
inactive: Akkermansia muciniphila 0.924 | Bacteroides caccae 0.971 | Bacteroides clarus 0.998 | Bacteroides dorei 1.01 | Bacteroides stercoris 0.972 | [1] 0.974 | Bacteroides uniformis 1.01 | [2] 0.923 | Clostridium difficile 1.02 | Collinsella aerofaciens 0.928 | Coprococcus comes 1.03 | Escherichia coli ED1a 1.02 | Escherichia coli IAI1 1.02 | Eubacterium rectale 0.938 | [3] 1.07 | Lactobacillus gasseri 0.862 | Lactobacillus paracasei 0.982 | Odoribacter splanchnicus 1.03 | [4] 1.01 | Parabacteroides merdae 0.965

Cc1cnc(C2=NC(C)(C(C)C)C(=O)N2)c(C(=O)O)c1 (stereo not given)
inactive: Akkermansia muciniphila 1.05 | Bacteroides caccae 0.987 | Bacteroides clarus 0.993 | Bacteroides dorei 1.02 | Bacteroides stercoris 0.976 | [1] 1.01 | Bacteroides uniformis 1.01 | [2] 1.03 | Clostridium difficile 1.01 | Collinsella aerofaciens 1.02 | Coprococcus comes 1 | Escherichia coli ED1a 0.999 | Escherichia coli IAI1 1.01 | Eubacterium rectale 0.985 | [3] 0.976 | Lactobacillus gasseri 1.04 | Lactobacillus paracasei 0.939 | Odoribacter splanchnicus 0.953 | [4] 1.07 | Parabacteroides merdae 1.02

Clc1ccc(C(c2ccc(Cl)cc2)C(Cl)(Cl)Cl)cc1
inactive: Akkermansia muciniphila 1.1 | Bacteroides caccae 0.934 | Bacteroides dorei 0.955 | [1] 0.866 | [2] 0.886 | Clostridium difficile 0.943 | Collinsella aerofaciens 0.869 | Coprococcus comes 0.964 | Escherichia coli ED1a 0.963 | Escherichia coli IAI1 0.979 | Eubacterium rectale 0.878 | [3] 0.916 | Lactobacillus gasseri 0.487 | Lactobacillus paracasei 0.908 | Odoribacter splanchnicus 0.709
active: Bacteroides clarus 0.763 | Bacteroides stercoris 0.127 | Bacteroides uniformis 0.798 | [4] 0.258 | Parabacteroides merdae 0.69

CCOP(=O)(Sc1ccccc1)Sc1ccccc1
active: [4] 0.649
inactive: Akkermansia muciniphila 1.16 | Bacteroides caccae 0.985 | Bacteroides clarus 0.895 | Bacteroides dorei 0.927 | Bacteroides stercoris 0.795 | [1] 0.932 | Bacteroides uniformis 0.881 | [2] 1.02 | Clostridium difficile 0.984 | Collinsella aerofaciens 1.03 | Coprococcus comes 1.02 | Escherichia coli ED1a 0.995 | Escherichia coli IAI1 0.982 | Eubacterium rectale 1.13 | [3] 1.08 | Lactobacillus gasseri 0.957 | Lactobacillus paracasei 0.953 | Odoribacter splanchnicus 0.965 | Parabacteroides merdae 0.934

O=C(O)C(F)(F)C(F)(F)C(F)(F)C(F)(F)C(F)(F)C(F)(F)C(F)(F)C(F)(F)C(F)(F)F
inactive: Akkermansia muciniphila 0.991 | Bacteroides caccae 0.977 | Bacteroides clarus 0.933 | Bacteroides dorei 1.01 | Bacteroides stercoris 0.998 | [1] 1.1 | Bacteroides uniformis 1.02 | [2] 0.939 | Clostridium difficile 0.968 | Collinsella aerofaciens 0.984 | Coprococcus comes 0.991 | Escherichia coli ED1a 1.01 | Escherichia coli IAI1 1.01 | Eubacterium rectale 0.892 | [3] 1.01 | Lactobacillus gasseri 1.01 | Lactobacillus paracasei 1.03 | Odoribacter splanchnicus 0.993 | [4] 0.913 | Parabacteroides merdae 0.97

CCOC(=O)C(O)(c1ccc(Cl)cc1)c1ccc(Cl)cc1
inactive: Akkermansia muciniphila 0.996 | Bacteroides caccae 0.872 | Bacteroides dorei 0.951 | [1] 0.874 | Bacteroides uniformis 0.991 | [2] 0.997 | Clostridium difficile 1.04 | Collinsella aerofaciens 0.978 | Coprococcus comes 0.953 | Escherichia coli ED1a 1.03 | Escherichia coli IAI1 0.968 | Eubacterium rectale 1.02 | [3] 0.879 | Lactobacillus gasseri 1.03 | Lactobacillus paracasei 0.979 | Odoribacter splanchnicus 0.992 | [4] 0.823 | Parabacteroides merdae 0.92
active: Bacteroides clarus 0.78 | Bacteroides stercoris 0.376

Cc1cnc2c(C(=O)O)c(Cl)ccc2c1
inactive: Akkermansia muciniphila 0.939 | Bacteroides caccae 0.996 | Bacteroides clarus 0.986 | Bacteroides dorei 1.03 | Bacteroides stercoris 1.03 | [1] 0.995 | Bacteroides uniformis 1.04 | [2] 0.967 | Clostridium difficile 0.995 | Collinsella aerofaciens 1.01 | Coprococcus comes 0.983 | Escherichia coli ED1a 0.977 | Escherichia coli IAI1 0.987 | Eubacterium rectale 0.934 | [3] 0.952 | Lactobacillus gasseri 0.952 | Lactobacillus paracasei 1.05 | Odoribacter splanchnicus 0.968 | [4] 0.967 | Parabacteroides merdae 1.01
